About 1,200 (52%) of roughly 2,300 compounds were called active. About 34% were inconclusive and are not listed. The call rests on the fitted dose curve; in most records, active means well fitted inhibition curve with a large enough effect; inconclusive means small, poorly fitted or top-dose-only effect, or effect the other way; inactive means no such curve, though single readings can be large or run the other way. So high a share suggests a set chosen from earlier hits. The list shows a part of the results.
Assay: Confirmation screen for delayed death inhibitors of the malarial parasite plastid, 48 hour incubation; further: nearly all actives have a fitted effect of over 65% in size
Settings: P. falciparum-infected erythrocytes, luciferase growth; series mostly up to 28.7 µM
Summary of the method: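 Single-generation (48 h, 37 C) exposure of integrated firefly luciferase-reporter P. falciparum in red cells, 0.1% parasitemia at 2% hematocrit, Albumax-supplemented RPMI. Falling luciferase signal marks parasite growth inhibition.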
Potency means the concentration at half of the fitted maximal effect.

Compound | Potency
COc1ccc(-c2cn(-c3ccccc3)c3[n+]2CCS3)cc1 | 3.16 µM (active)
Cc1nc([N+](=O)[O-])c(Sc2nc3ccccc3n2C)n1Cc1ccccc1 | 15.8 µM (active)
CSc1ccccc1OCc1cc(C(=O)N(C)CCc2c(C)n[nH]c2C)no1 | 12.6 µM (active)
CCN1CCN(c2ccc(S(=O)(=O)N3CCCCC3)cc2NC(=O)COc2cc(C)ccc2Cl)CC1 | 14.1 µM (active)
COc1ccc2nc3cc(Cl)ccc3c(Nc3cc(C(C)C)c(O)cc3C)c2c1 | 0.0224 µM (active)
CCOC(=O)c1ccc(Nc2nc(=O)c3cccnc3s2)cc1 | inactive
CCOC(=O)Cn1nnnc1C(CC)N(Cc1cccs1)Cc1cc2ccc(OC)cc2[nH]c1=O (stereo not given) | 10 µM (active)
CCC(C)(C)NC(=O)C(c1cccc(OC)c1OC)N(CC(C)C)C(=O)CCC(=O)Nc1cc(C)on1 (stereo not given) | 10 µM (active)
COc1ccc(Cl)cc1/C=C/c1ccc2cccc(O)c2n1 | 6.31 µM (active)
CSc1ccccc1OCc1cc(C(=O)NCCn2ccnc2C)no1 | inactive
Cc1nn(C)c(C)c1C(C)NC(=O)c1ccc(OC2CCN(Cc3ccccn3)CC2)cc1 (stereo not given) | inactive
O=C(Nc1ccccc1C(=O)Nc1ccccc1C(=O)O)c1ccccc1 | inactive
CN(Cc1ccccc1)C(=O)c1ccc(NC(=O)Cc2cccc(NC(=O)C3CCCN(C(=O)CCc4ccccc4)C3)c2)cc1 (stereo not given) | 7.08 µM (active)
O=S(=O)(c1ccc(Cl)c(NC(=S)N/N=C/c2ccc(O)cc2)c1)N1CCOCC1 | 11.2 µM (active)
CCO[C@H]1OC(C(=O)N2CCN(Cc3ccccc3)CC2)=C[C@@H](c2ccc(C(F)(F)F)cc2)[C@@H]1CCCO | 4.47 µM (active)
Cn1nc(CC(=O)Nc2ncc(Br)s2)c2ccccc2c1=O | 11.2 µM (active)
Cn1nnnc1Sc1ncnc2scc(-c3cccc(F)c3)c12 | 12.6 µM (active)
C=CCN(c1ccccc1)S(=O)(=O)c1cccc(C(=O)N2CC(C)CC(C)C2)c1 (stereo not given) | 14.1 µM (active)
CCOc1ccc2nc(C)cc(Nc3cccc([N+](=O)[O-])c3)c2c1 | 2 µM (active)
Cc1ccc(-n2c(Cl)c(Cl)nc(Cl)c2=O)cc1 | 12.6 µM (active)
O=C(COc1ccc(Cl)cc1)Nc1cc(S(=O)(=O)N2CCCCC2)ccc1N1CCCCC1 | 5.62 µM (active)
CCC(=O)c1ccc(N2CCN(C(=O)c3cc([N+](=O)[O-])ccc3N3CCN(C)CC3)CC2)c(F)c1 | 10 µM (active)
O=C(CSc1nc(-c2ccco2)cc(C(F)(F)F)n1)Nc1ccccc1C(F)(F)F | 14.1 µM (active)
CCOc1ccccc1CNC(=O)c1cc2oc3ccccc3c2n1CC | 14.1 µM (active)
CC(C)C(=O)N1CCN(c2ccc(NC(=O)c3ccc([N+](=O)[O-])o3)cc2)CC1 | 8.91 µM (active)
Nc1nc(C2CC2)c(Sc2sc(N)nc2C2CC2)s1 | inactive
CCOC(=O)c1c(NC(=S)N2CCCCC2)sc2c1CCN(C(=O)OCC)C2 | 5.62 µM (active)
Cc1nn(C(C)C(=O)Nc2ccccc2Cl)c(=O)c2nn(-c3ccccc3)c(C)c12 (stereo not given) | 14.1 µM (active)

Compound | Potency
CCOC(=O)c1sc(NC(=O)CSc2ncccn2)nc1C | inactive
Cc1ccc(N/N=C/c2ccncc2)cc1 | inactive
COc1ccc(Cn2c(O)c(C=Nc3ccc(O)cc3)c3ccccc3c2=O)cc1 | 10 µM (active)
C/C(=C\C(=O)OCCCCCCCCC(=O)O)C[C@@H]1OC[C@H](C[C@@H]2O[C@H]2[C@@H](C)[C@H](C)O)[C@@H](O)[C@H]1O | 1.12 µM (active)
O=c1c(Cl)cc(Cl)nn1-c1ccccc1 | 12.6 µM (active)
OC1C2(Cc3ccccc3)CN3CCN(C2)CC1(Cc1ccccc1)C3 (stereo not given) | 2 µM (active)
Cc1ccccc1-c1nc(CS(=O)CC(=O)NC(C)CCc2ccccc2)c(C)o1 (stereo not given) | inactive
CSc1nnc2c3ccccc3n(CCc3ccccc3)c2n1 | 15.8 µM (active)
COc1ccc(CCC(C)N2CCC(Oc3ccc(C(=O)N4CCCC4)cc3)CC2)cc1 (stereo not given) | 12.6 µM (active)
O=Nc1c(-c2c(O)[nH]c3cc(Br)ccc23)[nH]c2ccccc12 | 7.08 µM (active)
C=CCN=c1scc(-c2ccc(F)cc2)n1/N=C/c1ccccn1 | 6.31 µM (active)
Cc1c(C#N)c(NC(=O)CCl)n(Cc2ccccc2)c1C | 7.08 µM (active)
COC(=O)CCC(=O)OC1(C)C(=O)C=C2C=C(C3CC3)N(CCCOC(C)C)C=C2C1=O (stereo not given) | 2 µM (active)
COCCNC(=O)c1cccc(OC2CCN(Cc3ccc(C(C)C)cc3)CC2)c1 | 14.1 µM (active)
CC1CCCN(Cc2c(O)ccc3c(=O)c(-c4nc5ccccc5s4)c(N)oc23)C1 (stereo not given) | 0.316 µM (active)
Cc1sc(N/N=C/c2cccnc2)nc1-c1ccccc1 | 12.6 µM (active)
O=c1c(Cl)c(Cl)cnn1Cc1nnc(-c2ccc(Cl)cc2)o1 | 14.1 µM (active)
COc1cccc(COC(=O)C2CC(=O)N(Cc3ccco3)C2)c1OC (stereo not given) | inactive
COc1ccc(CN2CCC(Oc3ccc(C(=O)NCc4ccccn4)cc3)CC2)c(F)c1 | 12.6 µM (active)
COc1cc2cc[n+](Cc3ccc([N+](=O)[O-])cc3)cc2cc1OC | 5.01 µM (active)
COc1cc(-c2ccc(NC(=O)NC3CC3)c(OC)c2)ccc1NC(=O)NC1CC1 | 12.6 µM (active)
O=C(Cn1c(=O)sc2ccccc21)Nc1nc2c(s1)CCCC2 | inactive
CCCCCCCNC(=O)C1(CC2CC(c3ccc(Cl)cc3)=NO2)CCN(C(=O)C2CCCC2)CC1 (stereo not given) | 14.1 µM (active)
CCCC(=O)N1CCN(c2ccc(NC(=O)c3ccc([N+](=O)[O-])o3)cc2Cl)CC1 | 11.2 µM (active)
O=C(COc1ccc(Br)cc1)Nc1cc(S(=O)(=O)N2CCCCC2)ccc1N1CCCCC1 | 5.62 µM (active)
C=CCc1cccc(CNc2ccc(Br)cc2)c1O | 3.98 µM (active)
C/C(=N\NC(=O)c1ccc(Cl)c(Cl)c1)c1ccc(Br)s1 | 3.55 µM (active)

From PubChem BioAssay AID504850 (National Center for Advancing Translational Sciences (NCATS), 2011)
